Screening results: PubChem, National Center for Advancing Translational Sciences (NCATS)
A selection: hits, their analogues and other compounds. The true share with any hit is near 20%.
Pf growth 96h: Primary qHTS for delayed death inhibitors of the malarial parasite plastid, 96 hour incubation | actives 6.9% (n = 320,000) | P. falciparum luciferase reporter growth, 96 h | Potency, µM (highest dose often 28.7 µM), most hits filed as inhibitors
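P. falciparum expressing integrated firefly luciferase grown in erythrocytes (2% hematocrit, 0.05% parasitemia final) with compounds for 96 hours at 37 C, 5% CO2. Growth inhibition read as loss of luminescence after adding luciferase detection reagent.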
CHX counter: Cycloheximide Counterscreen for Small Molecule Inhibitors of Shiga Toxin | cell reporter, cycloheximide protein synthesis inhibition counterscreen | max response, % | actives 12% (n = 300,000) | AID 2314, 2010; in the data active = max response mostly above about 13%, no sharp cut-off; inactive = mostly below about 14%; note: read at 38.3 µM for the half of the compounds with a filed dose
HCMV inh: qHTS Assay for inhibitors of the human cytomegalovirus (HCMV); AID 1259415, 2018; actives 4.5% (n = 410,000); activity change, negative = inhibition, % at 57.5 µM; HFF cells, HCMV-luciferase reporter, 72 h; active compounds read low; in the data active = activity change below about -60%; inconclusive = no clear call, values can overlap the other calls; inactive = above about -39%
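Two-dose cell screen: HFF monolayers treated with compounds and infected with luciferase-expressing HCMV at 1 PFU/cell, 72 h at 37C, then lysed for luciferase measurement.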
Shiga inhibitor: A qHTS for Small Molecule Inhibitors of Shiga Toxin; inhibition, % at 38.7 µM; actives 9.2% (n = 290,000); Vero cells, Shiga toxin protein synthesis inhibition reporter; in the data active = inhibition mostly above about 28%, no sharp cut-off; inactive = mostly below about 43%
Pf growth 48h: Primary qHTS for delayed death inhibitors of the malarial parasite plastid, 48 hour incubation | actives 5.9% (n = 310,000) | AID 504832, 2011 | P. falciparum luciferase growth in erythrocytes, 48 h | Potency, µM (doses to about 28.7 µM), usual class: inhibitors
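Erythrocytes infected with P. falciparum carrying an integrated firefly luciferase reporter (2% hematocrit, 0.1% parasitemia final) were exposed to compounds in RPMI 1640 with 0.5% Albumax at 37 C, 5% CO2. Growth inhibition was scored as reduced luminescence.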
Hits are given with their value; – = inactive; ? = inconclusive; · = not tested or not shown; [ ] = remark or other dose. Unless noted, calls come from the whole dose curve; as a rule, active = well fitted inhibition curve with a large enough effect; inconclusive = small, poorly fitted or top-dose-only effect, or another doubt; inactive = no such curve, though single readings can be large or run the other way.

SMILES	Pf growth 96h	CHX counter	HCMV inh	Shiga inhibitor	Pf growth 48h
O=C(O)CSCc1cn2cc(Cl)ccc2n1	?	–	–	–	·
CCOc1ccc(C(=O)c2cnc3ccc(Cl)cc3c2S(=O)(=O)c2ccc(C)cc2)cc1	·	·	–	·	·
O=C(Nc1ccc(C(F)(F)F)cc1)c1cc(-c2cccnc2)nc2ccc(Br)cc12	?	–	?	–	0.37µM
COc1cc(/C=N/NC(=O)c2cc(-c3ccccc3)nc3ccccc23)cc(OC)c1O	?	–	–	·	–
Cc1ccc(C(=O)COC(=O)CNC(=O)c2cccs2)cc1	–	–	–	–	–
Cc1nc(NC(=O)/C=C/c2ccco2)sc1C	–	57.3	–	143.8	–
Cc1ccc(S(=O)(=O)N2CCC(C(=O)NCC3CCCCC3)CC2)cc1	?	–	–	–	–
Cc1cc(NCc2ccccn2)nc2ccccc12	?	21.5	–	–	·
CCOC(=O)c1c(NC(=O)c2cc(C)oc2C)sc(C(=O)Nc2ccc(Cl)cc2)c1C	?	24.4	–	–	?
Cc1ccc(CN2CCN(C(=O)c3ccncc3)CC2)cc1	–	–	–	–	–
COc1c2c(c(OC)c3c1c(=O)c1ccccc1n3C)OCO2	·	·	–	·	·
O=C(N/N=C/c1cccc(OC(=O)c2ccco2)c1)c1ccc(F)cc1	–	64	–	26	–
Cc1ccc(C(=O)c2ccccc2C(=O)OCC(=O)Nc2ccc(SC(F)F)cc2)cc1	–	16	–	–	–
Cc1ccsc1C(=O)C1CCCN(Cc2cccn2-c2ccccn2)C1 (configuration not stated)	–	–	-66.2	–	?
CCOc1ccc(C2C(C(=O)O)CCC(=O)N2C2CCCCC2)cc1 (configuration not stated)	–	–	–	–	–
CCOC(=O)c1ccc(-n2c(CCC(=O)O)ccc2-c2ccccc2)cc1O	·	·	–	·	·
COc1ccccc1Cn1c(C)nc2ccccc21	–	–	–	–	–
Cc1ccccc1NC(=O)C(=Cc1ccc(C(=O)O)cc1)C(=O)Nc1ccccc1C	?	–	-99	–	3.7µM
CC1=NN(c2ccc(C(=O)O)cc2)C(=O)CC1	–	29	–	44	–
N=c1c2c(n(Cc3ccc(F)cc3)c3c1CCC3)CCC2	–	–	-100	–	0.12µM
CCOc1ccc(-c2cc(C(=O)Nc3ccc(C)c(NS(C)(=O)=O)c3)[nH]n2)c(C)c1	·	·	-91	·	·
O=C(Nc1cccc(C(=O)O)c1)Nc1ccc2c(c1)OCO2	–	29.7	–	36.1	–
N#Cc1c(-c2ccccc2)nc2n(-c3ccccc3)nc(C(=O)Nc3ccccc3)n2c1=O	0.74µM	–	–	–	·
Nc1ccccc1NC(=O)c1ccc(CNC(=O)OCc2cccnc2)cc1	·	–	·	–	·
O=C(Nc1ccc(Cl)cc1Cl)c1cc2ccccc2o1	–	51	–	57	–
SMILES	Pf growth 96h	CHX counter	HCMV inh	Shiga inhibitor	Pf growth 48h
O=C(N/N=C/c1ccc(OC(F)F)cc1)c1ccc(Br)cc1	–	–	–	–	–
Cc1sc(NC(=O)CSc2nnc(C)c(=O)[nH]2)c(C#N)c1C	–	–	–	–	–
Clc1cccc(-c2nn3c(-c4ccncc4)nnc3s2)c1	13.1µM	–	·	–	–
O=C(Nc1cccnc1)c1cc(-c2ccc(Cl)cc2Cl)on1	–	28	–	63	–
COc1ccc(Cc2nc3ccc(C(=O)N4CCN(C)C(C)C4)cc3o2)cc1OC (configuration not stated)	–	10.8	-63.9	–	–
Cc1cccc(N2N=C(C(=O)O)CCC2=O)c1	?	–	–	–	9.3µM
Cc1nc(C)n(CC(=O)N2CCCC(C(=O)c3ccc(C(F)(F)F)cc3)C2)n1 (configuration not stated)	–	–	–	–	–
COc1cc(CNC(=O)C2CCCC2)cc(OC)c1OC	–	–	–	–	–
COc1cccc(C(=O)NCCSc2c(-c3ccc(F)cc3)[nH]c3ccccc23)c1OC	·	·	–	·	·
CN(C(=O)Nc1ccc(Cl)cc1Cl)[C@H]1c2cc(Br)ccc2OC[C@H]1CO	?	–	–	–	8.3µM
